# Sampled rows, rich in hits. Any-hit rate of the full collection: about 7%.
# JMJD2A Tudor inh = JMJD2A Tudor domain (human) inhibition; O75164; AlphaScreen JMJD2A-Tudor / H3K4me3 peptide binding; Potency, µM (highest dose often 114 µM), inactives show at the top dose activity change, negative = inhibition, actives largely listed as inhibitors; hit rate 4.4% among 390,000; AID 504339; also: potency is read from the fitted curve at half-maximal effect; % is scaled to controls: 0 for no effect and ±100 for the full control effect; nearly all actives have a fitted effect of over 50% in size
# KAT2A inh = inhibitors of human GCN5L2 histone acetyltransferase. Q92830. GCN5L2 HAT assay, ThioGlo1 CoA-SH fluorescence. Potency, µM (series often up to 58.9 µM), inactives show top-dose activity change, negative = inhibition, most hits filed as inhibitors. hit rate 0.21% among 390,000; also: potency is read from the fitted curve at half-maximal effect; % is scaled to controls: 0 for no effect and ±100 for the full control effect
#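 GCN5L2 (20nM final) in 50mM HEPES, 0.1mM EDTA pH 7.5, 0.01% Tween-20 was preincubated 15 min at room temperature with compound, then given ThioGlo1 (50uM), H3(1-25) peptide (75uM) and acetyl-CoA (70uM); CoA-thiol fluorescence (Ex340/Em540) was read at 0 and 20 min.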
# HP1b chromo inh = HP1-beta chromodomain-methylated histone interaction inhibition; P83916; AlphaScreen HP1-beta / biotin-H3K9me3 peptide binding; Potency, µM (titrated, usually from 114 µM), without a hit: top-dose activity change, negative = inhibition, usual class: inhibitors; hit rate 0.56% among 390,000; AID 540317; also: potency is read from the fitted curve at half-maximal effect; nearly all actives have a fitted effect of over 70% in size
#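 HP1-beta protein (50 nM final) preincubated 30 min at room temperature with biotinylated H3(1-18)K9me3 peptide (50 nM) in PBS pH 7.4, 0.01% Tween-20, then compound added for 30 min. AlphaScreen streptavidin donor/nickel chelate acceptor beads (10 ug/mL final), 30 min dark, luminescence read.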
# BAZ2B inh = BAZ2B (human) inhibition | Potency, µM (highest dose often 114 µM), for the others: top-dose activity change, negative = inhibition, usual class: inhibitors | Q9UIF8 | AID 504333 | hit rate 4.4% among 360,000 | AlphaScreen BAZ2B-H3K14Ac peptide displacement; also: potency is read from the fitted curve at half-maximal effect; % is scaled to controls: 0 for no effect and ±100 for the full control effect; nearly all actives have a fitted effect of over 60% in size
# Target sequence (Q9UIF8 whole entry, looked up): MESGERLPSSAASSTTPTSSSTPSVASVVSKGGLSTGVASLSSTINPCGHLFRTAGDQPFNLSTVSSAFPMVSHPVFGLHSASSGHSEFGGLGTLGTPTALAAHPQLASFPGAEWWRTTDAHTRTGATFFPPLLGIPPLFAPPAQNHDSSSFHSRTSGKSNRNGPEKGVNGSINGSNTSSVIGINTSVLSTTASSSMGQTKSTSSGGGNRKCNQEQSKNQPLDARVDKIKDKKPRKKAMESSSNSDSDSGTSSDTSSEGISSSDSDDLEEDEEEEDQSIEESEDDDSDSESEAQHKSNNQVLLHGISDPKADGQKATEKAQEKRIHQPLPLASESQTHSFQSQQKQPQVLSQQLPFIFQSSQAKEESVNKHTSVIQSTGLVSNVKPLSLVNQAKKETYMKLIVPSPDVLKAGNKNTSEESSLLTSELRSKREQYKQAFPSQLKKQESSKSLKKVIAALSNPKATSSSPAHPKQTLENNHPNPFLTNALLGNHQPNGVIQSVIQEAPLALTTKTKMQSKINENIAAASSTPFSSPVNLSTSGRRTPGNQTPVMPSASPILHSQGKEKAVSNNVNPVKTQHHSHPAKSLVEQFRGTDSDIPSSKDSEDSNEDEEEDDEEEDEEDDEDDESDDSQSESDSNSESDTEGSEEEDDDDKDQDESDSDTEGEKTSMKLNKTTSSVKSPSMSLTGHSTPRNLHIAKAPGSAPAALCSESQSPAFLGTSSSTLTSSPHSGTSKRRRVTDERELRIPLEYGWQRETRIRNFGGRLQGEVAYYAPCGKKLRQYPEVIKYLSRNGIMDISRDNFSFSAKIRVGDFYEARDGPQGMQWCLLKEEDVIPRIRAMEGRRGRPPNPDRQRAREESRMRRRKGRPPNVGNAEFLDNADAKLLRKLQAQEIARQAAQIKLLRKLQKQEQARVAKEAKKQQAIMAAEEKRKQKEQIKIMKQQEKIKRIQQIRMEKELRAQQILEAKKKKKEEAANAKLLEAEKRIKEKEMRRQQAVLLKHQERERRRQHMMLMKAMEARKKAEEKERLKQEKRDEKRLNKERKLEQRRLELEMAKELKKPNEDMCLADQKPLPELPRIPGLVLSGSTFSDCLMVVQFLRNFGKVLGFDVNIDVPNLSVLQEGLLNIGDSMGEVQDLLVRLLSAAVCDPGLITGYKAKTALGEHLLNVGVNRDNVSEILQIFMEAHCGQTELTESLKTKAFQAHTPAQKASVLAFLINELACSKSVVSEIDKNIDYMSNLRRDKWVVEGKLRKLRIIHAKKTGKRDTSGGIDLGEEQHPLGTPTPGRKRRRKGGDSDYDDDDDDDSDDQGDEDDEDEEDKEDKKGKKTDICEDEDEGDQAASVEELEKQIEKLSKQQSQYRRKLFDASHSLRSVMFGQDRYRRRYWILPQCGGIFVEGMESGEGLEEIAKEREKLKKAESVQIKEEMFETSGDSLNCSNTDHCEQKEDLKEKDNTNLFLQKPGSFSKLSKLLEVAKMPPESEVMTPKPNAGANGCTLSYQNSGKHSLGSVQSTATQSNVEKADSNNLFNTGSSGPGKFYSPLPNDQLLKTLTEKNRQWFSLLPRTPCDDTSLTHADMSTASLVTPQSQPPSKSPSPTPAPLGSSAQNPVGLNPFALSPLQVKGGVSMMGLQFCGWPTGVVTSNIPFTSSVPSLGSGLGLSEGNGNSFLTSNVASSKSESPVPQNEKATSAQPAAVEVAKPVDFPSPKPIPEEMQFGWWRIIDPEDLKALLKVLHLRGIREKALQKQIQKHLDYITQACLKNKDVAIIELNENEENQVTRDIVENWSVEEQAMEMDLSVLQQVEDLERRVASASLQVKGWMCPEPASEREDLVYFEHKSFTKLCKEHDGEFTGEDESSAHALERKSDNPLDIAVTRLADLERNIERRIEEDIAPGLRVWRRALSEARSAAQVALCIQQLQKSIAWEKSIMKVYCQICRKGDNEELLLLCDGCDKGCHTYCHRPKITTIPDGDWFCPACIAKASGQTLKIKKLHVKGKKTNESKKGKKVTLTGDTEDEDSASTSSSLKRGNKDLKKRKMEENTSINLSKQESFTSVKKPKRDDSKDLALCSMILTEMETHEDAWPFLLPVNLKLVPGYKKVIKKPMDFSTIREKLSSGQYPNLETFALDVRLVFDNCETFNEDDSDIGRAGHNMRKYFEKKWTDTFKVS
#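 Multi-concentration screen (max 110 uM) measuring displacement of acetylated histone H3 peptide from BAZ2B by AlphaScreen, using 50 nM protein, 50 nM peptide and 10 ug/mL streptavidin donor plus Ni-chelate acceptor beads.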
# PI5P4K alpha inh = blocks human PI5P4K alpha kinase activity. P48426. PI5P4Kalpha enzyme, ADP-Glo luminescence, 60 min; stronger effect = lower value. max response, %. hit rate 1.2% among 330,000. AID 652105; active = max response of -50% or lower; inconclusive = between -30% and -50%; inactive = -30% or higher; also: value at the top dose of about 77 µM; % is scaled to controls: 0 for no effect and ±100 for the full control effect
#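 Reactions run in 0.038 M HEPES pH 7.4, 0.28 mM EGTA, 0.1% CHAPS and 5% DMSO, with PI5P4Kalpha, substrate, compound and 5 microM ATP final, one hour at room temperature. Readout is ADP-Glo luminescence.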
# PLK1 PBD inh = inhibitors of human PLK1 polo-box domain binding; AID 720504; Plk1 PBD binding of FITC phosphopeptide, fluorescence polarization; Potency, µM, for inactives: max response, negative = inhibition, actives largely listed as inhibitors; P53350; hit rate 2.8% among 360,000; also: potency is read from the fitted curve at half-maximal effect; series mostly up to about 57 µM; % is scaled to controls: 0 for no effect and ±100 for the full control effect; nearly all actives have a fitted effect of over 65% in size
# The depositor's hits bear a star; ? = inconclusive; nt = no result given; ! = not active in a repeat; [ ] = another dose, or the depositor's remark. Unless noted, calls follow the shape of the dose curve; as a rule, active = well fitted curve in the direction sought with a large enough effect; inconclusive = small, poorly fitted or top-dose-only effect, or another doubt; inactive = no such curve, though single readings can be large; an effect the other way counts as inactive or inconclusive.
SMILES,JMJD2A Tudor inh,KAT2A inh,HP1b chromo inh,BAZ2B inh,PI5P4K alpha inh,PLK1 PBD inh
CC(C)c1ccc(NC2CCCN(C(=O)c3cscn3)C2)cc1 (stereo not drawn),-28%,1%,17%,-28%,0,-15%
O=C(Nn1c(=O)[nH]c2ccsc2c1=O)c1ccccc1,-17%,-5%,15%,-1%,-1,-5%
Cc1nnc(N(Cc2ccco2)C(=O)c2cccc(C#N)c2)s1,-10%[11.4 µM],-14%,-22%,-3%,-8,30µM*
COc1ccc(S(=O)(=O)N2CCC3(CC2)OCCN3S(=O)(=O)c2ccc(C)cc2)cc1OC,-6%,-7%,31%,-18%,9,-4%
CC(C)OC(=O)CNc1n[nH]c(=S)[nH]c1=O,79µM*,-3%,6%,-21%,-6,-17%
O=C(N/N=C/C=C\c1ccccc1[N+](=O)[O-])c1cccs1,-24%,33%,44%,-6%,1,-3%
Cc1ccc(S(=O)(=O)Nc2nc3ccccc3nc2Nc2cccc(S(=O)(=O)N3CCCC3)c2)cc1,-6%[11.4 µM],0%,41%,-26%,0,27µM*
CC(=O)c1sc(NC(=O)C2CCN(C(=O)c3ccc(F)cc3)CC2)nc1-c1ccccc1,-26%,-14%,13%,-25%,2,1%
Cc1ccccc1N1C(S)=C(C#N)C(=O)NC1c1ccco1 (stereo not drawn),-25%,-1%,23%,?,-53*,?
O=C(Cc1ccccc1)NCC(=O)Nc1cc(Cl)ccc1Cl,?,-9%,1%,3%,1,27µM*
O=C(OCC#CCSc1nnc(-c2cccc3ccccc23)o1)c1cccc(C(F)(F)F)c1,19%,nt,nt,nt,nt,nt
CCOc1cc(N2C(=O)CC3CS(=O)(=O)CC32)c(OCC)cc1NC(=O)c1ccccc1 (stereo not drawn),?,-4%,?,-2%,?,3µM*
CCCCCCC(NC(=O)c1ccc(C)cc1)C(=O)O (stereo not drawn),-25%,-1%,22%,nt,-1,-16%
O=C(O)c1cccc(NC(=O)c2cccc(S(=O)(=O)Nc3cccc([N+](=O)[O-])c3)c2)c1,-10%,0%,9%,-39%,2,-9%
Cc1ccc(S(=O)(=O)N2[C@@H](c3cccc(Cl)c3)C(C(=O)O)=CC[C@H]2c2ccc(C(C)C)cc2)cc1,?,?,-4%,?,-24,21µM*
COc1ccc(C(C)=O)cc1CC(=O)N(Cc1ccccc1)c1ccccc1,?,-4%,-16%,-3%,5,30µM*
CCC1=NN2C(=N)/C(=C\c3cccn3-c3ccc(OC)cc3)C(=O)N=C2S1,79µM*,-11%,-12%,32µM*,-2,?
O=C(CCS(=O)(=O)c1ccc(Br)cc1)NCc1ccco1,2%,-6%,43%,50µM*,0,-5%
Cc1ccc(C(c2ccc(C)o2)c2cccc([N+](=O)[O-])c2O)o1,50µM*,-4%,?,40µM*,-56*,?
O=C(CN(CCc1ccccc1)C(=O)c1csnn1)NC1CCCC1,-8%,-5%,36%,-14%,3,-3%
CC(C)(C)OC(=O)N1CCC(c2c(C(=O)NCc3ccco3)cnn2-c2ccccc2)CC1,-24%,3%,-16%,-1%[57.1 µM],nt,nt
NC(=O)c1ccc(NC(=O)C2CC2)cc1,0%,-4%,12%,-16%,1,-17%
Cc1c(C)c2cccnc2c2ncccc12,10µM*,-2%,33%,5.6µM*,-3,-8%
Cn1c(=O)c2c(nc3n2CC(O)CN3c2ccccc2)n(C)c1=O (stereo not drawn),-5%,nt,6%,nt,4,-4%
N#CCCN(C(=O)COC(=O)c1ccc(S(=O)(=O)N2CCCC2)cc1)c1cccc(Cl)c1,-11%,-2%,33%,1%,4,-2%
SMILES,JMJD2A Tudor inh,KAT2A inh,HP1b chromo inh,BAZ2B inh,PI5P4K alpha inh,PLK1 PBD inh
COc1ccc(NC(=S)NCc2ccc3c(c2)cc(C)n3C)cc1,50µM*,-1%,?,45µM*,-12,-15%
CC1(C)CC(=O)C=C(Nc2cccc(F)c2)C1,?,3%,13%,-11%,1,30µM*
CC(C)(C)c1cc(CCC(=O)N2CCCC2)cc(C(C)(C)C)c1O,-3%,-29%,16%,-16%,7,-24%
C/C(=N\NC(=O)C(C)Oc1ccc([N+](=O)[O-])cc1)c1ccccn1 (stereo not drawn),56µM*,-4%,33%,25µM*,nt,-7%
COc1cc(/C=C(\C#N)C(=O)NCCc2ccccc2)cc(OC)c1O,-15%,-11%,4%,-8%,?,36%
COc1ccccc1Nc1nc2c(s1)CCC2,-22%,-6%,-5%,-36%,-13,27µM*
CCCSc1cc(N2CCCC2)nc(-c2ccccc2)n1,121%,3%,145%,26%,20,-3%
O=C(NCC(c1ccco1)N1CCc2ccccc21)c1cccc([N+](=O)[O-])c1 (stereo not drawn),56µM*,-22%,-11%,50µM*,0,3%
COc1cccc(CNC(=O)COCc2cc(-c3ccc4c(c3)OCO4)on2)c1,-9%,-5%,17%,-4%,nt,nt
COc1ccc(CCCc2n[nH]c(=S)n2C)cc1C,5.6µM*,-10%,?,-24%,-5,-13%
OC(COCc1ccco1)CN1CCN(C(c2ccccc2)c2ccccc2)CC1 (stereo not drawn),1.3µM*,-1%,28µM*,35µM*,8,-2%
CCOC(=O)c1ccc(N=NN(C)C)cc1,-11%,-4%,37%,-32%,3,-5%
O=C(CSc1nnnn1C1CCCCC1)Nc1cccc(NC(=O)c2ccco2)c1,?,-2%,-21%,1%,-26,3µM*
O=C(O)CN1C(=O)C2C3CC(C2C1=O)C1C(c2ccccc2)c2sc(=O)[nH]c2SC31 (stereo not drawn),-23%,-2%,18%,6%,-5,?
C=CC[n+]1c(-c2ccccc2)csc1NC(C)(C)C,-15%,-6%,?,50µM*,1,-6%
COc1ccc(Br)c(C(=O)NNC(=O)c2ccc(NS(=O)(=O)c3cccs3)cc2)c1,-21%,-5%,20%,10%,-11,-21%
CC1CCCCN1CC(=O)Nc1ccc(Oc2ccccc2)cc1 (stereo not drawn),-9%,-2%,49%,1%,0,-12%
NNc1nc(-c2ccccc2)cc(-c2ccccc2)n1,-31%,-5%,30%,?,0,-1%

# Assay outcomes (PubChem BioAssay)
